# Experimental data taken from PubChem BioAssay (NCATS).
# Results filed as inconclusive are left out. Where a call stands in place of a potency, no number is given. A number with no mark means an inactive call. Activity calls are given as the source filed them. Calls follow the shape of the dose curve; as a rule, active = well fitted inhibition curve with a large enough effect; inconclusive = small, poorly fitted or top-dose-only effect; inactive = flat fitted curve, though single readings scatter.
# What was measured:
# [1] = tested on: HaCat; test: Cytotoxic Profiling of Annotated Libraries Using Quantitative High-Throughput Screening (AID 1296008); conditions: Five cell lines viability, CellTiter-Glo ATP luminescence, 48-72 h; max response: hits give low values
# Outline: (§1)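 Compounds were pin-transferred onto cells and incubated 48 or 72 hr at 37 degree Celsius, 95% humidity. CellTiter-Glo was added, plates sat 10 min at room temperature, then ATP-coupled luminescence was imaged as the viability read-out.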
# [2] = tested on: MCC-13; test: qHTS assay to identify novel small-molecules to repurpose for Merkel cell carcinoma treatment (AID 1296009); conditions: MCC and control cell lines, CellTiter-Glo viability, 72 h; series mostly up to 46 µM; also: potency is read from the fitted curve at half-maximal effect
# Outline: (§2)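 qHTS format: cells treated with library compounds in DMSO across 8 (NPC) or 11 (MIPE) concentrations. Readout after 72 hr at 37 degree celsius was CellTiter-Glo luminescence.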
# [3] = tested on: MCC-26; test: as above; conditions: MCC and control cell lines, CellTiter-Glo viability, 72 h; series mostly up to 46 µM
# Outline: as §2
# [4] = tested on: MKL-1; test: as above; conditions: MCC and control cell lines, CellTiter-Glo viability, 72 h; series mostly up to 46 µM
# Outline: as §2
# [5] = tested on: MKL-2; test: as above; conditions: MCC and control cell lines, CellTiter-Glo viability, 72 h; series mostly up to 46 µM
# Outline: as §2
# [6] = tested on: PC15; test: qHTS profiling for inhibitors of Plasmodium falciparum proliferation (AID 504749); also: potency is read from the fitted curve at half-maximal effect; conditions: P. falciparum in erythrocytes, SYBR Green DNA, 72 h; series mostly up to 28.7 µM
# Outline: (§3)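 Parasite proliferation within erythrocytes, 72 h exposure. Endpoint: SYBR Green I fluorescence after overnight lysis at room temperature. Controls: 0.29 uM artemisinin, DMSO.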
# [7] = tested on: PC26; test: as above; conditions: P. falciparum in erythrocytes, SYBR Green DNA, 72 h; series mostly up to 28.7 µM
# Outline: as §3
# [8] = tested on: PC49; test: as above; conditions: P. falciparum in erythrocytes, SYBR Green DNA, 72 h; series mostly up to 28.7 µM
# Outline: as §3
# [9] = tested on: SC27B; test: as above; conditions: P. falciparum in erythrocytes, SYBR Green DNA, 72 h; series mostly up to 28.7 µM
# Outline: as §3
# [10] = tested on: TAB109; test: as above; conditions: P. falciparum in erythrocytes, SYBR Green DNA, 72 h; series mostly up to 28.7 µM
# Outline: as §3
# [11] = tested on: TAB113; test: as above; conditions: P. falciparum in erythrocytes, SYBR Green DNA, 72 h; series mostly up to 28.7 µM
# Outline: as §3
# [12] = tested on: TAB165; test: as above; conditions: P. falciparum in erythrocytes, SYBR Green DNA, 72 h; series mostly up to 28.7 µM
# Outline: as §3
# [13] = tested on: W2; test: as above; conditions: P. falciparum in erythrocytes, SYBR Green DNA, 72 h; series mostly up to 28.7 µM
# Outline: as §3
# [14] = tested on: KB-3-1; test: Cytotoxic Profiling of Annotated Libraries Using Quantitative High-Throughput Screening (AID 1296008); conditions: Five cell lines viability, CellTiter-Glo ATP luminescence, 48-72 h; max response: hits give low values
# Outline: as §1
# [15] = tested on: NIH3T3; test: as above; conditions: Five cell lines viability, CellTiter-Glo ATP luminescence, 48-72 h; max response: hits give low values
# Outline: as §1
# [16] = tested on: HACAT; test: qHTS assay to identify novel small-molecules to repurpose for Merkel cell carcinoma treatment (AID 1296009); conditions: MCC and control cell lines, CellTiter-Glo viability, 72 h; at 44.8 µM (top of the series) unless noted; also: potency is read from the fitted curve at half-maximal effect
# Outline: as §2
# [17] = tested on: HEK293T; test: as above; conditions: MCC and control cell lines, CellTiter-Glo viability, 72 h; at 44.8 µM (top of the series) unless noted
# Outline: as §2
# Also: nearly all actives have a fitted effect of over 60% in size.
compound,measurement,setting,value
CNCC[C@@H](Oc1ccccc1C)c1ccccc1,max response,[1],1.42%
same,Potency,[2],inactive
same,Potency,[3],inactive
same,Potency,[4],inactive
same,Potency,[5],inactive
CN(C)/N=N/c1nc[nH]c1C(N)=O,Potency,[6],inactive
same,Potency,[7],inactive
same,Potency,[8],inactive
same,Potency,[9],inactive
same,Potency,[10],inactive
same,Potency,[11],inactive
same,Potency,[12],inactive
same,Potency,[13],inactive
same,max response,[14],-8.2%
same,Potency,[2],inactive
same,Potency,[3],inactive
same,Potency,[4],inactive
C[C@@H]1C[C@H]2[C@@H]3C[C@H](F)C4=CC(=O)C(Cl)=C[C@]4(C)[C@@]3(F)[C@@H](O)C[C@]2(C)[C@@]1(O)C(=O)CO,max response,[1],2.77%
same,max response,[14],11.7%
same,max response,[15],-7.22%
same,Potency,[2],inactive
same,Potency,[4],inactive
same,Potency,[5],inactive
C[C@@H](CN(C)C)CN1c2ccccc2Sc2ccccc21,Potency,[6],inactive
same,Potency,[8],inactive
same,Potency,[9],inactive
same,Potency,[10],inactive
same,Potency,[11],inactive
same,Potency,[12],inactive
same,max response,[1],-0.198%
same,max response,[15],-1.51%
same,Potency,[2],inactive
same,Potency,[3],inactive
same,Potency,[5],23.7 µM (active)
CN1CCN(CCCN2c3ccccc3Sc3ccc(S(=O)(=O)N(C)C)cc32)CC1,Potency,[12],3.98 µM (active)
same,Potency,[13],2.03 µM (active)
same,outcome,[1],inactive
same,max response,[14],-2.22%
same,outcome,[16],inactive
same,Potency,[2],inactive
same,Potency,[3],inactive
NC(=O)C(=O)N/N=C/c1ccc([N+](=O)[O-])o1,Potency,[6],inactive
same,Potency,[8],inactive
same,Potency,[9],inactive
same,Potency,[10],inactive
same,Potency,[11],inactive
same,Potency,[12],inactive
same,outcome,[1],inactive
same,max response,[14],30.2%
same,outcome,[16],inactive
same,Potency,[2],inactive
same,Potency,[3],inactive
same,Potency,[4],26.6 µM (active)
same,Potency,[5],7.5 µM (active)
CC/C(=C(/CC)c1ccc(O)cc1)c1ccc(O)cc1,Potency,[7],inactive
same,Potency,[8],inactive
same,Potency,[10],inactive
same,max response,[14],-22.7%
same,max response,[15],-25.4%
same,Potency,[2],inactive
same,Potency,[3],inactive
same,Potency,[4],inactive
CN1CCCC(CC2c3ccccc3Sc3ccccc32)C1 (centres undefined),max response,[1],2.06%
same,max response,[14],7.2%
same,Potency,[3],inactive
same,Potency,[5],23.7 µM (active)
Cc1cc(N)c2cc(NC(=O)Nc3ccc4nc(C)cc(N)c4c3)ccc2n1,Potency,[9],12.6 µM (active)
same,Potency,[10],12.6 µM (active)
same,Potency,[11],10 µM (active)
same,Potency,[12],5.62 µM (active)
same,Potency,[13],0.849 µM (active)
same,max response,[1],-0.42%
same,max response,[14],-4.37%
same,max response,[15],-1.27%
same,Potency,[2],inactive
same,Potency,[3],inactive
same,Potency,[5],inactive
CCCCCCCCCCCCCCNCCO,Potency,[7],inactive
same,Potency,[8],inactive
same,Potency,[9],inactive
same,Potency,[10],inactive
same,Potency,[11],inactive
same,Potency,[12],inactive
same,Potency,[13],9.53 µM (active)
same,max response,[14],5.95%
same,Potency,[2],inactive
same,Potency,[3],inactive
COc1cc2c(cc1OC)C(=O)C(CC1CCN(Cc3ccccc3)CC1)C2 (centres undefined),Potency,[6],inactive
same,Potency,[7],inactive
same,Potency,[8],inactive
same,Potency,[9],inactive
same,Potency,[10],inactive
same,Potency,[11],inactive
same,max response,[14],1.75%
same,max response,[15],-17.7%
same,Potency,[2],inactive
same,Potency,[3],inactive
same,Potency,[4],inactive
Clc1ccc2c(c1)CCc1cccnc1C2=C1CCNCC1,Potency,[7],13.5 µM (active)
same,Potency,[9],inactive
same,Potency,[13],3.38 µM (active)
same,max response,[1],-1.5%
same,max response,[14],-7.06%
same,Potency,[2],inactive
same,Potency,[3],inactive
same,Potency,[5],26.6 µM (active)
CC(=O)O[C@H]1C[C@@H]2CC[C@@H]3[C@H](CC[C@@]4(C)[C@H]3C[C@H]([N+]3(C)CCCCC3)[C@@H]4OC(C)=O)[C@@]2(C)C[C@@H]1[N+]1(C)CCCCC1,max response,[14],1.63%
O=C(Nc1ccc(Cl)c(Cl)c1)C1CC1,Potency,[6],inactive
same,Potency,[7],inactive
same,Potency,[8],inactive
same,Potency,[9],inactive
same,Potency,[10],inactive
same,Potency,[11],inactive
same,Potency,[12],inactive
same,Potency,[13],inactive
same,max response,[14],-14.1%
same,max response,[15],-1.64%
same,Potency,[2],inactive
same,Potency,[3],inactive
same,Potency,[4],inactive
same,Potency,[5],inactive
CC(C)C[C@H]1C(=O)N2CCC[C@H]2[C@]2(O)O[C@](NC(=O)[C@@H]3C=C4c5cccc6[nH]c(Br)c(c56)C[C@H]4N(C)C3)(C(C)C)C(=O)N12,max response,[14],3.47%
Cc1c(C)n(Cc2ccccc2)c2ccc(C(=O)OCCN(C)C)cc12,Potency,[6],inactive
same,Potency,[7],inactive
same,Potency,[8],inactive
same,Potency,[9],inactive
same,Potency,[10],inactive
same,Potency,[11],inactive
same,Potency,[12],inactive
same,outcome,[1],inactive
same,max response,[14],1.73%
same,outcome,[16],inactive
same,Potency,[2],inactive
same,Potency,[3],inactive
same,Potency,[4],inactive
CCC(NC(C)C)C(O)c1ccc(O)c(O)c1 (centres undefined),max response,[14],-9.53%
CCCCCCCCCCOCC(O)CN (centres undefined),Potency,[11],inactive
same,max response,[14],-10.6%
same,Potency,[3],inactive
same,Potency,[5],23.7 µM (active)
CCCCN1CCCC1C(=O)Nc1c(C)cc(C)cc1C (centres undefined),Potency,[6],inactive
same,Potency,[7],inactive
same,Potency,[8],inactive
same,Potency,[9],inactive
same,Potency,[10],inactive
same,Potency,[11],inactive
same,Potency,[12],inactive
same,max response,[14],-0.66%
same,max response,[15],-4.8%
same,Potency,[2],inactive
same,Potency,[4],inactive
same,Potency,[5],inactive
NCCCC[C@H](N[C@@H](CCc1ccccc1)C(=O)O)C(=O)N1CCC[C@H]1C(=O)O,Potency,[6],inactive
same,Potency,[7],inactive
same,Potency,[8],inactive
same,Potency,[9],inactive
same,Potency,[10],inactive
same,Potency,[11],inactive
same,Potency,[12],inactive
same,Potency,[13],inactive
same,outcome,[17],inactive
same,Potency,[2],inactive
same,Potency,[3],inactive
same,Potency,[4],inactive
same,Potency,[5],inactive
C[N+]1(CCCCC[N+]2(C)CCCC2)CCCC1,Potency,[6],inactive
same,Potency,[7],inactive
same,Potency,[8],inactive
same,Potency,[9],inactive
same,Potency,[10],inactive
same,Potency,[11],inactive
same,Potency,[12],inactive
same,Potency,[13],inactive
same,max response,[14],15%
